Measured values: PubChem BioAssay AID1159580 (chemical genetic matrix, 2015)
Several values for one entry are separate records, joined by “and”; a condition that tells them apart may be missing. Identical values can stand only once. Out of some 5,500 compounds screened, about 2,000 (36%) were called active. Inconclusive results (about 18%) are left out. No stated cut-off is given here; in the data, active means normalized growth mostly below about 0.91 (no sharp cut-off); inconclusive means no clear call, values can overlap the other calls; inactive means mostly above about 0.92. The list shows a part of the results.

Experiment: chemical genetic growth profiling, strain panel (AID 1159580);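 further: tested at 20 µM; growth read once vehicle control cultures reached saturation at 30 °C; 1 = growth at the plate median or of vehicle wells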
Conditions: S. cerevisiae deletion strains, growth OD

Measured: normalized growth

C[C@]12C=CC(=O)C=C1CCC1C2C(=O)C[C@@]2(C)C1CC[C@]2(O)C(=O)CO (stereo not given in full)
inactive: locus YAL013W, strain DEP1, stronger effect = lower value 0.992 | locus YAL021C, strain ccr4, stronger effect = lower value 1.03 | locus YAL026C, strain drs2, stronger effect = lower value 1.02 | locus YAL030W, strain snc1, stronger effect = lower value 0.997 | locus YBL061C, strain skt5, stronger effect = lower value 0.992 | locus YBR009C, strain hhf1, stronger effect = lower value 1.01 | locus YBR021W, strain FUR4, stronger effect = lower value 0.985 | locus YBR023C, strain chs3, stronger effect = lower value 1.01 | locus YBR171W, strain sec66, stronger effect = lower value 0.979 | locus YBR229C, strain ROT2, stronger effect = lower value 0.954 | locus YBR231C, strain swc5, stronger effect = lower value 1.01 | locus YBR279W, strain paf1, stronger effect = lower value 1 | locus YCL011C, strain gbp2, stronger effect = lower value 1 | locus YCL016C, strain dcc1, stronger effect = lower value 1.01 | locus YCL029C, strain bik1, stronger effect = lower value 0.978 | locus YCL061C, strain MRC1, stronger effect = lower value 1 | locus YCL069W, strain vba3, stronger effect = lower value 0.996 | locus YCR088W, strain abp1, stronger effect = lower value 0.989 | locus YDL005C, strain med2, stronger effect = lower value 0.981 | locus YDL035C, strain GPR1, stronger effect = lower value 0.981 | locus YDL040C, strain nat1, stronger effect = lower value 0.995 | locus YDL074C, strain BRE1, stronger effect = lower value 0.965 | locus YDL101C, strain DUN1, stronger effect = lower value 0.985 | locus YDL134C, strain PPH21, stronger effect = lower value 0.992 | locus YDL185W, strain tfp1, stronger effect = lower value 0.983 | locus YDL192W, strain arf1, stronger effect = lower value 0.997 | locus YDR001C, strain nth1, stronger effect = lower value 1 | locus YDR069C, strain doa4, stronger effect = lower value 0.98 | locus YDR101C, strain arx1, stronger effect = lower value 0.991 | locus YDR137W, strain rgp1, stronger effect = lower value 1.01 | locus YDR150W, strain NUM1, stronger effect = lower value 0.987 | locus YDR159W, strain sac3, stronger effect = lower value 1.01 | locus YDR162C, strain NBP2, stronger effect = lower value 0.992 | locus YDR195W, strain ref2 0.916 | locus YDR297W, strain sur2, stronger effect = lower value 0.989 | locus YDR318W, strain mcm21, stronger effect = lower value 0.996 | locus YDR334W, strain swr1, stronger effect = lower value 0.999 | locus YDR335W, strain msn5, stronger effect = lower value 0.997 | locus YDR388W, stronger effect = lower value 0.986 | locus YDR392W, strain spt3, stronger effect = lower value 1.05 | locus YDR502C, strain sam2, stronger effect = lower value 0.989 | locus YEL003W, strain gim4, stronger effect = lower value 1 | locus YEL037C, strain rad23, stronger effect = lower value 0.996 | locus YEL061C, strain CIN8 (second series), stronger effect = lower value 0.997 | locus YEL061C, strain CIN8, stronger effect = lower value 0.985 | locus YER015W, strain faa2, stronger effect = lower value 0.996 | locus YER016W, strain bim1, stronger effect = lower value 1.01 | locus YER110C, stronger effect = lower value 0.966 | locus YER111C, strain swi4, stronger effect = lower value 0.981 | locus YER155C, strain BEM2 (second series), stronger effect = lower value 0.973 | locus YER155C, strain BEM2, stronger effect = lower value 1 | locus YER167W, strain BCK2, stronger effect = lower value 0.991 | locus YFR010W, strain ubp6, stronger effect = lower value 0.984 | locus YGL078C, strain dbp3, stronger effect = lower value 0.984 | locus YGL086W, strain mad1, stronger effect = lower value 0.995 | locus YGL167C, strain pmr1, stronger effect = lower value 0.991 | locus YGL173C, strain kem1, stronger effect = lower value 0.994 | locus YGL227W, strain vid30, stronger effect = lower value 0.999 | locus YGL240W, strain doc1, stronger effect = lower value 0.978 | locus YGL248W, strain PDE1, stronger effect = lower value 0.978 | locus YGL253W, strain hxk2, stronger effect = lower value 0.992 | locus YGR078C, strain PAC10, stronger effect = lower value 0.988 | locus YGR135W, strain pre9, stronger effect = lower value 0.997 | locus YGR252W, strain gcn5, stronger effect = lower value 0.95 | locus YHR013C, strain ard1, stronger effect = lower value 0.999 | locus YHR027C, strain rpn1, stronger effect = lower value 1 | locus YHR030C, strain SLT2, stronger effect = lower value 0.997 and 1.02 | locus YHR079C, strain IRE1 (second series), stronger effect = lower value 0.998 | locus YHR079C, strain IRE1, stronger effect = lower value 1.05 | locus YHR094C, strain hxt1, stronger effect = lower value 0.988 | locus YHR129C, strain ARP1, stronger effect = lower value 0.963 | locus YHR142W, strain chs7, stronger effect = lower value 0.972 | locus YHR200W, strain rpn10, stronger effect = lower value 0.986 | locus YIL066C, strain RNR3, stronger effect = lower value 0.98 | locus YIL073C, strain SPO22, stronger effect = lower value 1.01 | locus YIL125W, strain kgd1, stronger effect = lower value 0.993 | locus YIR030C, strain dcg1, stronger effect = lower value 0.987 | locus YJL092W, strain hpr5, stronger effect = lower value 1 | locus YJL095W, strain BCK1 (second series), stronger effect = lower value 1.01 | locus YJL095W, strain BCK1, stronger effect = lower value 0.982 and 1.03 | locus YJL115W, strain asf1, stronger effect = lower value 0.988 | locus YJL129C, strain trk1, stronger effect = lower value 0.978 | locus YJL134W, strain LCB3, stronger effect = lower value 0.995 | locus YJL154C, strain vps35, stronger effect = lower value 1 | locus YJL164C, strain tpk1, stronger effect = lower value 1.02 | locus YJL166W, strain qcr8, stronger effect = lower value 0.976 | locus YJL168C, strain set2, stronger effect = lower value 0.992 | locus YJL187C, strain SWE1 (second series), stronger effect = lower value 0.984 | locus YJR043C, strain POL32, stronger effect = lower value 1 | locus YJR066W, strain TOR1, stronger effect = lower value 0.976
